FMDV inh – foot and mouth disease virus antiviral activity; AID 1159524; Potency, µM (titrated, usually from 57.9 µM), actives largely listed as inhibitors; 410,000 compounds, 1.2% hits; FMDV antiviral cell-based qHTS; calls by dose curve; tested in HEK293T cells; note: read-out not given here; nearly all actives have a fitted effect of over 45% in size
MARV entry inh – Marburg virus entry inhibition; Potency, µM (doses to about 37.8 µM), most hits filed as inhibitors; Marburg virus pseudotyped entry inhibition, cell reporter; 300,000 compounds, 1.8% hits; AID 540276; calls by dose curve; tested in HEK293 cells
HCMV antiviral – inhibitors of human cytomegalovirus. activity change, negative = inhibition, % at 57.5 µM. 410,000 compounds, 4.5% hits. HFF cells, HCMV-luciferase reporter, 72 h; stronger effect = lower value. AID 1259415; in the data active = activity change below about -60%; inconclusive = no clear call, values can overlap the other calls; inactive = above about -39%
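Luciferase read-out from HCMV-luciferase-infected HFFs (MOI 1 PFU/cell) 72 h post infection at 37C; compounds added after 16 h cell attachment; activity normalized between buffer-only basal and Salinomycin (10uM) inhibitor controls.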
LASV entry inh – Lassa virus entry inhibition. Lassa virus pseudotype entry inhibition, cell reporter. Potency, µM (top dose mostly 37.9 µM), usual class: inhibitors. 300,000 compounds, 1.2% hits; calls by dose curve; tested in HEK293 cells; note: nearly all actives have a fitted effect of over 50% in size
Numbers stand for hits; – = inactive; ? = inconclusive; · = no result given; ! = not active in a repeat. An excerpt weighted towards active compounds, which were near 6.2% of everything screened.

SMILES | FMDV inh | MARV entry inh | HCMV antiviral | LASV entry inh
CCc1ccc(NS(=O)(=O)c2ccc(C(=O)N(C)C)s2)cc1 | – | · | – | –
Fc1ccc(N2CCN(c3ncnc4c3nc3n4CCCC3)CC2)cc1 | 1.78µM | – | – | –
CC(Nc1nc(-c2ccc3c(c2)NC(=O)CO3)cs1)c1ccccc1 (stereo unspecified) | – | ? | ? | –
Cc1ccc(-c2cc(-c3ccc4c(c3)NC(=O)CO4)nc3c2COc2ccc(C)cc2-3)cc1 | – | – | – | –
COc1cc2c(cc1OC)C(c1ccc(-c3cc(Cl)ccc3Cl)o1)=NCC2 | 18µM | ? | · | ?
Cc1ccc(NC(=O)Nc2nnc(N3CCCC3)s2)cc1C | – | – | – | –
CCN1CCN(c2ccc(NC(=O)c3ccc([N+](=O)[O-])o3)cc2Cl)CC1 | – | ? | -96 | ?
CSc1ccc2c(c1)C(N1CCN(C)CC1)Cc1ccccc1S2 (stereo unspecified) | ? | 6.3µM | -75! | 18µM
CCc1nc2cc(C(=O)N(C)CC3CCCN(C)C3)cc(NC(=O)c3ccccc3OC)c2n1C (stereo unspecified) | – | · | · | ·
CCc1nn2c(=O)cc(COC(=O)c3ccccc3NC(=O)COc3ccc(F)cc3)nc2s1 | – | · | ? | –
CC(=O)Nc1ccc(S(=O)(=O)N2CC3(C)CC2CC(C)(C)C3)cc1 (stereo unspecified) | – | ? | ? | ?
CC(C)C[C@H]1COc2cc(N3CCCC3)ccc2S(=O)(=O)N1 | · | ? | – | ·
CCOC(=O)CSC1=NC(=O)/C(=C/c2ccc(OC)cc2)S1 | 25µM | ? | · | ?
CCc1nc(Nc2ccc3c(c2)OCO3)c2oc3ccccc3c2n1 | ? | ? | – | –
CCc1c(C)nc2ncnn2c1N1CCC(C(=O)N2CCN(c3ccc(F)cc3)CC2)CC1 | ? | – | -87.6 | –
O=C(CCCc1nc(-c2ccccc2)no1)NC1CCCC1 | – | – | – | –
O=S(=O)(Nc1ccc2c(c1)nc1n2CCN(Cc2ccccc2)C1)c1ccccc1 | ? | – | -96 | –
CN(C)c1ccc(N=Nc2ccc(C(=O)O)cc2)cc1 | 11.2µM | 2.82µM | – | 7.08µM
O=C(Nc1ccccc1Cl)c1ccc([N+](=O)[O-])o1 | – | 13µM | -101 | ?
COc1ccccc1Cn1c(=S)[nH]c2cc(C(=O)NCC3CCCO3)ccc2c1=O (stereo unspecified) | 25µM | ? | – | ?
Cc1cccc(N2C(S)=C(C#N)C(=O)NC2c2ccco2)c1 (stereo unspecified) | – | ? | -68 | –
COCC1=C(C(=O)OC)C(c2ccccc2)N(C(C)=O)C(=O)N1 (stereo unspecified) | · | – | · | ·
C(=Cc1nc2ccccc2o1)c1ccc2c(c1)OCO2 | – | · | – | ·
CC1(C)OC2CC3C4CC(F)C5=CC(=O)CC[C@@]5(C)C4C(O)C[C@@]3(C)[C@]2(C(=O)CO)O1 (stereo partly specified) | – | · | · | ·
Oc1c(Cl)cc(Cl)cc1/C=N/Nc1ncc(Br)cn1 | – | ? | -94.4 | ?
SMILES | FMDV inh | MARV entry inh | HCMV antiviral | LASV entry inh
CC(=O)NC(c1ccco1)c1cc(Cl)c2cccnc2c1O (stereo unspecified) | – | · | -89 | ·
Cc1ccc(O)c(C(=O)c2cnc3c(c2)COc2ccc(C)cc2-3)c1 | – | ? | – | –
COc1ccc(-c2ccc(NS(=O)(=O)c3ccccc3Cl)cc2)nn1 | – | · | – | ?
CCn1nc(C)cc1-c1nnc(SCC(=O)Nc2ccccc2)n1CCCOC | – | – | – | –
CCS(=O)(=O)Nc1cc(C(=O)N[C@H]2CCCCNC2=O)c2c(c1)nc(-c1ccccc1)n2C | – | · | · | ·
Cc1ccc2oc(C(=O)Nc3nnc(C)s3)c(C)c2c1 | – | – | – | ?
Cc1nnc2nc(N)[nH]n2c1=O | · | · | – | ·
Cc1cccc(N2C(N)=C(C#N)C(C#N)(C#N)C2c2ccccc2)c1 (stereo unspecified) | 39.8µM | – | – | ?
CCOC(=O)NNc1ccccc1 | – | ? | – | –
CCCN1CCN(C(=O)c2cc(COc3ccc4ncccc4c3)on2)CC1 | ? | · | -67.8 | ·

Screening data (PubChem BioAssay)
